Measured values as given in the supplement of paper PMC10849652.
About 8,800 targets were measured; listed, in parts, are those with a hit and a random draw of the rest. About 0.5% of all pairs of compound and target were hits.

Columns and labels:
Assay in all cases: log2 fold change, soluble protein after heating vs DMSO (PISA); higher = thermal stabilisation; K562 lysate, 10 uM; active = over 0.2 and 3.5 SD of the protein, either way, in both replicates (recomputed)
erlotinib = compound: C#Cc1cccc(Nc2ncnc3cc(OCCOC)c(OCCOC)cc23)c1 [erlotinib]
Procedure, shortened: (§1)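 Soluble protein was defined as the supernatant remaining after 21,000xg for 90 min, following pooling of heated aliquots and adjustment to 0.5% NP-40 at 4°C. Before that, crude K562 extract at 1 mg/mL protein in PBS pH 7.4 with 1 mM MgCl2 was treated with 10 μM compound for 30 min and heated for 3 min across 48°C-58°C. Quantification used TMTpro 16plex LC-MS/MS with channel sums equalised, and values are log-two fold changes in thermal stability relative to solvent controls from duplicates.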

[1] = compound: C/C(=N\NC(=O)C1=CC(=CC=C1)S(=O)(=O)N2CCOCC2)/C3=C(C=CC(=C3)Cl)O
Procedure, shortened: as §1

[2] = compound: C1=CC(=CC=C1C2=NC3=C(N2)C=C(C=C3)C(=O)N)OC4=CC=C(C=C4)Cl
Procedure, shortened: as §1

[3] = compound: C1=CC2=C(C=CC(=C2)/C=C\3/C(=O)NC(=NCC4=CC=CS4)S3)N=C1
Procedure, shortened: as §1

[4] = compound: C1=CC2=NC=CN=C2C=C1/C=C/3\C(=O)NC(=O)S3
Procedure, shortened: as §1

[5] = compound: C1=CC=C(C=C1)C2=NC(=C(N2)C3=CC=NC=C3)C4=CC(=C(C=C4)Cl)O
Procedure, shortened: as §1

[6] = compound: C1=CC=C2C(=C1)C3=NNC4=CC=CC(=C43)C2=O
Procedure, shortened: as §1

[7] = compound: C1CCN(C1)C(=O)NC2=CC=CC(=C2)NC3=NC=C(C(=N3)NCCC4=CN=CN4)Br
Procedure, shortened: as §1

[8] = compound: C1CN(CCC1(CC2=CC=C(C=C2)Cl)N)C3=NC=NC4=C3C=CN4
Procedure, shortened: as §1

IRAK-1-4 Inhibitor I = compound: C1COCCN1CCN2C3=CC=CC=C3N=C2NC(=O)C4=CC(=CC=C4)[N+](=O)[O-] [IRAK-1-4 Inhibitor I]
Procedure, shortened: as §1

ibrutinib = compound: C=CC(=O)N1CCC[C@@H](n2nc(-c3ccc(Oc4ccccc4)cc3)c3c(N)ncnc32)C1 [ibrutinib]
Procedure, shortened: as §1

[9] = compound: CC(=O)c1cnc2ccc(-c3cc(Cl)c(O)c(Cl)c3)nc2c1N[C@H]1CC[C@H](CN(C)C)CC1
Procedure, shortened: as §1

ralimetinib = compound: CC(C)(C)Cn1c(N)nc2ccc(-c3[nH]c(C(C)(C)C)nc3-c3ccc(F)cc3)nc21 [ralimetinib]
Procedure, shortened: as §1

[10] = compound: CC(C)(O)CC(=O)NCCn1ccc2ncnc(Nc3ccc(Oc4cccc(C(F)(F)F)c4)c(Cl)c3)c21
Procedure, shortened: as §1

[11] = compound: CC(C)C1=C2N=C(C=C(N2N=C1)NCC3=CC=CC=C3)NCCCCCCN
Procedure, shortened: as §1

[12] = compound: CC1=C(C(CC(=O)N1)C2=CC=C(C=C2)C(F)(F)F)C(=O)NC3=C(C=C4C(=C3)C=NN4)F
Procedure, shortened: as §1

[13] = compound: CC1=C(C2=C(C=C1)C(=O)C3=CC=CC=C3N2CCCN)C
Procedure, shortened: as §1

[14] = compound: CC1=C(C=C(C=C1)NC(=O)C2=CC(=CC=C2)C(C)(C)C#N)NC3=CC4=C(C=C3)N=CN(C4=O)C
Procedure, shortened: as §1

[15] = compound: CC1=C(C=C(C=C1)NC(=O)C2=CC(=CC=C2)N(C)C)NC(=O)C3=CC=C(C=C3)O
Procedure, shortened: as §1

[16] = compound: CC1=CC=C(C=C1)SC2=C3C=C(SC3=CN=C2)C(=O)N
Procedure, shortened: as §1

Measured: log2 fold change

APOB (UniProt P04114)
inactive: erlotinib -0.028 | [1] -0.001 | [2] -0.032 | [3] -0.029 | [4] -0.021 | [5] 0 | [6] -0.055 | [7] -0.067 | [8] 0.015 | IRAK-1-4 Inhibitor I 0.097 | ibrutinib -0.025 | [9] -0.016 | ralimetinib -0.052 | [10] -0.195 | [11] 0.011 | [12] -0.02 | [13] -0.089 | [14] 0.063 | [15] -0.005 | [16] -0.036

AKR1C2 (UniProt P52895)
Chain of UniProt P52895 (P52895 whole entry, looked up): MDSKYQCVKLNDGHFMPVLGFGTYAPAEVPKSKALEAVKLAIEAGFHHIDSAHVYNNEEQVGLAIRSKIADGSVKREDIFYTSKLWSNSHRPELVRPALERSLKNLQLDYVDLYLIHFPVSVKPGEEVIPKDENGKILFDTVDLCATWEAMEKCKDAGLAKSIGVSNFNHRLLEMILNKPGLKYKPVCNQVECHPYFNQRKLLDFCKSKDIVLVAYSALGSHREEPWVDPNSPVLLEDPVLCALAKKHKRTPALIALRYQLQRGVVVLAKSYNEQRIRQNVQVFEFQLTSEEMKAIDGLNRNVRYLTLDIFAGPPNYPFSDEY
inactive: erlotinib 0.03 | [1] -0.167 | [2] 0.005 | [3] 0.015 | [4] 0.006 | [5] 0.013 | [6] -0.046 | [7] -0.033 | [8] 0.006 | IRAK-1-4 Inhibitor I -0.024 | ibrutinib 0.031 | [9] 0.021 | ralimetinib -0.043 | [10] -0.035 | [11] 0.025 | [12] -0.025 | [13] 0.038 | [14] -0.013 | [15] 0.018 | [16] 0.019

ARL8A (UniProt Q96BM9)
Chain of UniProt Q96BM9 (Q96BM9 whole entry, looked up): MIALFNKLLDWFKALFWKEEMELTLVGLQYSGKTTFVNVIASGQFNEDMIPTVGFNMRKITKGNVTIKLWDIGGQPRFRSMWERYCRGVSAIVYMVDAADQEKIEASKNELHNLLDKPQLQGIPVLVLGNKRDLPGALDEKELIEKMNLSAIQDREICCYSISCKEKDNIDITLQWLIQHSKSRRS
inactive: erlotinib -0.223 | [1] -0.039 | [2] 0.176 | [3] 0.157 | [4] 0.036 | [5] 0 | [6] -0.041 | [7] 0.026 | [8] 0.028 | IRAK-1-4 Inhibitor I 0.091 | ibrutinib -0.141 | [9] 0.119 | ralimetinib -0.101 | [10] -0.102 | [11] 0.11 | [12] 0.135 | [13] -0.049 | [14] -0.143 | [15] -0.022 | [16] 0

ALG8 (UniProt Q9BVK2)
inactive: erlotinib 0.022 | [1] -0.102 | [2] -0.082 | [3] 0.018 | [4] 0.016 | [5] -0.062 | [6] -0.001 | [7] 0.053 | [8] 0.012 | IRAK-1-4 Inhibitor I -0.007 | ibrutinib 0.017 | [9] -0.013 | ralimetinib 0.013 | [10] 0.036 | [11] -0.028 | [12] -0.005 | [13] 0.054 | [14] 0.027 | [15] -0.011 | [16] -0.003

AIMP1 isoform 2 (UniProt Q12904)
Chain of UniProt Q12904 (Q12904 whole entry, looked up): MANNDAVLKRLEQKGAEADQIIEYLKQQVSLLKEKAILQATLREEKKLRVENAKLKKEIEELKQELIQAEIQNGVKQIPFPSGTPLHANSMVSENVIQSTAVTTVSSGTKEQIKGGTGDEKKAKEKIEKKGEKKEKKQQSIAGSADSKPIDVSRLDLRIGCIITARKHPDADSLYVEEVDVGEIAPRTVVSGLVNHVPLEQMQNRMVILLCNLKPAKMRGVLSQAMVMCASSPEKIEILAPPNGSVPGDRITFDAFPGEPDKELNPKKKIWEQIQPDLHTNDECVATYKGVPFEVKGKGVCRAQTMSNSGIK
inactive: erlotinib 0.044 | [1] 0.013 | [2] -0.028 | [3] 0.001 | [4] -0.03 | [5] 0.021 | [6] -0.025 | [7] -0.02 | [8] 0.02 | IRAK-1-4 Inhibitor I 0.01 | ibrutinib 0.009 | [9] 0.012 | ralimetinib 0.026 | [10] 0.018 | [11] 0.022 | [12] -0.026 | [13] 0.005 | [14] -0.014 | [15] -0.006 | [16] 0.006

ARL1 (UniProt P40616)
Chain of UniProt P40616 (P40616 whole entry, looked up): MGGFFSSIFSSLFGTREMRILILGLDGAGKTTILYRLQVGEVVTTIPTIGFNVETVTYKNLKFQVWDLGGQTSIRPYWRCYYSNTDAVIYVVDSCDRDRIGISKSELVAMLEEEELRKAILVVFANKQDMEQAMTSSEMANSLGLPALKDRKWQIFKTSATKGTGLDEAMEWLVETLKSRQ
inactive: erlotinib 0.006 | [1] -0.212 | [2] 0.037 | [3] -0.022 | [4] -0.03 | [5] -0.013 | [6] -0.018 | [7] -0.046 | [8] 0.025 | IRAK-1-4 Inhibitor I 0.053 | ibrutinib -0.029 | [9] -0.005 | ralimetinib 0.027 | [10] -0.001 | [11] -0.017 | [12] 0.098 | [13] -0.026 | [14] 0.134 | [15] -0.021 | [16] -0.027

ABL1 isoform 2 (UniProt P00519)
inactive: erlotinib 0.026 | [1] -0.005 | [2] -0.013 | [3] 0.026 | [4] -0.027 | [5] 0.033 | [6] -0.022 | [7] -0.035 | [8] 0.015 | IRAK-1-4 Inhibitor I -0.01 | ibrutinib 0.157 | [9] 0.077 | ralimetinib 0.019 | [10] 0.024 | [11] -0.017 | [12] -0.014 | [13] -0.01 | [14] 0.048 | [15] 0.011 | [16] -0.043

AKAP8L (UniProt Q9ULX6)
active: [14] -0.271
inactive: erlotinib 0.061 | [1] 0.093 | [2] 0.032 | [3] 0.002 | [4] 0.017 | [5] 0 | [6] -0.022 | [7] 0.029 | [8] -0.032 | IRAK-1-4 Inhibitor I -0.002 | ibrutinib 0 | [9] -0.046 | ralimetinib 0.002 | [10] -0.019 | [11] 0.009 | [12] -0.02 | [13] 0.003 | [15] 0.046 | [16] 0.032

AMPD3 isoform 4 (UniProt Q01432)
Chain of UniProt Q01432 (Q01432 whole entry, looked up): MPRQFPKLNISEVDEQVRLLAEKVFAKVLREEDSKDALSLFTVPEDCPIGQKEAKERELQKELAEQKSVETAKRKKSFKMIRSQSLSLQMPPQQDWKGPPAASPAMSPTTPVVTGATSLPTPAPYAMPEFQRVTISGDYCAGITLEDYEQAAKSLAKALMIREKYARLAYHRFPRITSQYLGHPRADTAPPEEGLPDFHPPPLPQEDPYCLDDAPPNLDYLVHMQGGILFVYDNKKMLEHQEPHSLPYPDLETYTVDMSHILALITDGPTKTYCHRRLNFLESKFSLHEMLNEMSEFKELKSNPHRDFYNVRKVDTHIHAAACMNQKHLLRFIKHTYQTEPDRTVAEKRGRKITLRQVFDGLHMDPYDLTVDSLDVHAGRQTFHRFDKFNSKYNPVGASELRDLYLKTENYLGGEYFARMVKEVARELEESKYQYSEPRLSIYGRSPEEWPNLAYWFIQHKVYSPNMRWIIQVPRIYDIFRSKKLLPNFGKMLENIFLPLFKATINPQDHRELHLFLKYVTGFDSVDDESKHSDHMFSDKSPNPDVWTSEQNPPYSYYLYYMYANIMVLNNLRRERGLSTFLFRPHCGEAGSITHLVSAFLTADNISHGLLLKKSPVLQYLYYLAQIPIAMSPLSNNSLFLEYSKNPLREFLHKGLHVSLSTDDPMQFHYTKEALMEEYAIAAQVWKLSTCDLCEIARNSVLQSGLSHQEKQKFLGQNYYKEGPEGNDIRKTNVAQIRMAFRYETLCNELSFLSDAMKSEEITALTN
inactive: erlotinib 0 | [1] 0.048 | [2] 0.031 | [3] 0.007 | [4] -0.072 | [5] -0.004 | [6] 0.027 | [7] -0.002 | [8] -0.002 | IRAK-1-4 Inhibitor I 0.015 | ibrutinib 0.05 | [9] 0.001 | ralimetinib 0.037 | [10] -0.041 | [11] -0.019 | [12] -0.029 | [13] 0.011 | [14] 0.006 | [15] -0.004 | [16] -0.005

AKT2 (UniProt P31751)
inactive: erlotinib -0.011 | [1] 0.082 | [2] -0.013 | [3] -0.005 | [4] -0.022 | [5] -0.025 | [6] 0.009 | [7] -0.014 | [8] -0.017 | IRAK-1-4 Inhibitor I -0.045 | ibrutinib -0.016 | [9] 0.006 | ralimetinib 0.026 | [10] 0.006 | [11] -0.006 | [12] 0.011 | [13] 0.007 | [14] 0.005 | [15] -0.004 | [16] -0.044

ACADS (UniProt P16219)
Chain of UniProt P16219 (P16219 whole entry, looked up): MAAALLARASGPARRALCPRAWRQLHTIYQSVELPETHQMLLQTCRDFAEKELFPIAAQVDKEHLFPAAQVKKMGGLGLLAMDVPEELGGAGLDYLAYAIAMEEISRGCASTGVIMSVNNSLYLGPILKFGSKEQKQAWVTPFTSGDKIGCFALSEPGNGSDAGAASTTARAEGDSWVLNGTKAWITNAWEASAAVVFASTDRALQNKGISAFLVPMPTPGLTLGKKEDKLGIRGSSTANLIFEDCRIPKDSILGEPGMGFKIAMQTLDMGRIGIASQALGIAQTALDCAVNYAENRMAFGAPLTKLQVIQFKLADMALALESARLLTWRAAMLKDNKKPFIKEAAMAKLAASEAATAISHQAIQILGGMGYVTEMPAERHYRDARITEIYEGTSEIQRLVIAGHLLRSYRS
inactive: erlotinib -0.013 | [1] 0.021 | [2] -0.013 | [3] 0.062 | [4] -0.012 | [5] 0.001 | [6] -0.046 | [7] 0.01 | [8] 0.027 | IRAK-1-4 Inhibitor I 0.017 | ibrutinib -0.006 | [9] 0.031 | ralimetinib 0.004 | [10] -0.026 | [11] -0.002 | [12] -0.041 | [13] -0.022 | [14] 0.004 | [15] -0.027 | [16] 0.018

ANP32A (UniProt P39687)
Chain of UniProt P39687 (P39687 whole entry, looked up): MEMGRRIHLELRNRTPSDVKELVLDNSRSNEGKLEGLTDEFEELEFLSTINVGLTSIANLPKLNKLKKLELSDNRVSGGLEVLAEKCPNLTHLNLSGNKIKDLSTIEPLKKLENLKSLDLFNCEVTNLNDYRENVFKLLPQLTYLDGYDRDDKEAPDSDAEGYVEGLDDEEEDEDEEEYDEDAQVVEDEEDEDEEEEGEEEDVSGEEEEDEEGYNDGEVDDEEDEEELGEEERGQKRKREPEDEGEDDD
inactive: erlotinib -0.147 | [1] 0.075 | [2] -0.199 | [3] -0.012 | [4] 0.012 | [5] 0.006 | [6] 0.018 | [7] 0.026 | [8] -0.008 | IRAK-1-4 Inhibitor I 0.013 | ibrutinib 0.003 | [9] -0.003 | ralimetinib 0.002 | [10] 0.188 | [11] -0.041 | [12] -0.029 | [13] 0.079 | [14] -0.025 | [15] -0.046 | [16] -0.018

ARMCX5 (UniProt Q6P1M9)
Chain of UniProt Q6P1M9 (Q6P1M9 whole entry, looked up): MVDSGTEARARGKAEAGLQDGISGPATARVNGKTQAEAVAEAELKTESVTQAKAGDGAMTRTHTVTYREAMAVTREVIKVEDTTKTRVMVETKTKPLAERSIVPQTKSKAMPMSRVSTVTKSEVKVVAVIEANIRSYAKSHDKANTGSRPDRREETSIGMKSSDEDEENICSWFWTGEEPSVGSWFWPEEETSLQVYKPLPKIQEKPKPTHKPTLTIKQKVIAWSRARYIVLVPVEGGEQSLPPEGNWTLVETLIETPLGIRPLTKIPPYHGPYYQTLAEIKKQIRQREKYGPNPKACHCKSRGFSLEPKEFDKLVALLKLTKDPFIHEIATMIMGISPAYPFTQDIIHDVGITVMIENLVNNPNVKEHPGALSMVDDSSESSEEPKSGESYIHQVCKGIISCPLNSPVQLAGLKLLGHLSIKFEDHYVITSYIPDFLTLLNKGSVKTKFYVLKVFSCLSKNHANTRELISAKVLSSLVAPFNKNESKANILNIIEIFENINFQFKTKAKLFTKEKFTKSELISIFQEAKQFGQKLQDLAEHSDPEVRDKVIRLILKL
inactive: erlotinib -0.08 | [1] 0.047 | [2] -0.004 | [3] 0.157 | [4] 0.001 | [5] 0.03 | [7] 0.075 | [8] -0.039 | IRAK-1-4 Inhibitor I -0.08 | ibrutinib 0.04 | [9] -0.018 | ralimetinib 0.012 | [10] 0.013 | [11] -0.004 | [12] -0.047 | [13] 0.053 | [15] -0.049 | [16] -0.093
active: [6] -0.35

ACLY (UniProt P53396)
Chain of UniProt P53396 (P53396 whole entry, looked up): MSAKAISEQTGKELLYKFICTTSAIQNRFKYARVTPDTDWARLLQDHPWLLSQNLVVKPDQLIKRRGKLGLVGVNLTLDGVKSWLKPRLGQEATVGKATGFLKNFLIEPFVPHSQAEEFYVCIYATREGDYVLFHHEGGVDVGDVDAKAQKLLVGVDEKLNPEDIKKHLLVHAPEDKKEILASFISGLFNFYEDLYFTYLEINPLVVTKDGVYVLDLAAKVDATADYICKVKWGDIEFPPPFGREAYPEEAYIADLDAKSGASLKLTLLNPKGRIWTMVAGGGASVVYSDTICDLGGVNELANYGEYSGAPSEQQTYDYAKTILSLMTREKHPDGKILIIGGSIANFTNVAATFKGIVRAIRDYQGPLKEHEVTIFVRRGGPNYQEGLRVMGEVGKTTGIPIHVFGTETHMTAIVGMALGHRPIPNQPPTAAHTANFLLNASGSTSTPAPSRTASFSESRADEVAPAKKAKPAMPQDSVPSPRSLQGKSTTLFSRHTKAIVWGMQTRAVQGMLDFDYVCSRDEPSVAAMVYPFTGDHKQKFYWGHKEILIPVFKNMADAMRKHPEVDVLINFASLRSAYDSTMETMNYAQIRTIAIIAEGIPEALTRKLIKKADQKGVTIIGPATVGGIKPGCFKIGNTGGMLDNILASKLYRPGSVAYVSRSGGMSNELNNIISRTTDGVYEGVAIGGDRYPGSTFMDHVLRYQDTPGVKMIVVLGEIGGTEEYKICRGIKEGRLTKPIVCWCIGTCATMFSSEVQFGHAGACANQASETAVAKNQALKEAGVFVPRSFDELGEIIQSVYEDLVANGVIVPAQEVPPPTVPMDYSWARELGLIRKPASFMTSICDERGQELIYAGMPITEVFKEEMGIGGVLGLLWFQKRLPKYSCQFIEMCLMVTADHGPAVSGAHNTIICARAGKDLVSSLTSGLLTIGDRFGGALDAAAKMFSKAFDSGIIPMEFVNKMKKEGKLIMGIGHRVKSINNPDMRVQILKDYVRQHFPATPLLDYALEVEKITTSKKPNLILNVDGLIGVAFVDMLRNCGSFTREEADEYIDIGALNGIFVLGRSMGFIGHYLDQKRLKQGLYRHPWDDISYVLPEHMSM
inactive: erlotinib -0.006 | [1] 0.037 | [2] -0.018 | [3] -0.013 | [4] -0.011 | [5] -0.016 | [6] -0.018 | [7] 0.002 | [8] 0.019 | IRAK-1-4 Inhibitor I -0.01 | ibrutinib -0.002 | [9] 0.003 | ralimetinib 0.001 | [10] -0.011 | [11] 0.02 | [12] -0.02 | [13] 0.014 | [14] -0.014 | [15] -0.012 | [16] 0.054

APAF1 (UniProt O14727)
inactive: erlotinib 0.005 | [1] 0.084 | [2] -0.054 | [3] 0.019 | [4] -0.016 | [5] -0.029 | [6] -0.003 | [7] 0.022 | [8] 0.015 | IRAK-1-4 Inhibitor I -0.021 | ibrutinib 0.027 | [9] 0.063 | ralimetinib 0.031 | [10] -0.04 | [11] 0.009 | [12] 0.008 | [13] -0.005 | [14] 0.003 | [15] 0.002 | [16] 0.022

ALDH1B1 (UniProt P30837)
Chain of UniProt P30837 (P30837 whole entry, looked up): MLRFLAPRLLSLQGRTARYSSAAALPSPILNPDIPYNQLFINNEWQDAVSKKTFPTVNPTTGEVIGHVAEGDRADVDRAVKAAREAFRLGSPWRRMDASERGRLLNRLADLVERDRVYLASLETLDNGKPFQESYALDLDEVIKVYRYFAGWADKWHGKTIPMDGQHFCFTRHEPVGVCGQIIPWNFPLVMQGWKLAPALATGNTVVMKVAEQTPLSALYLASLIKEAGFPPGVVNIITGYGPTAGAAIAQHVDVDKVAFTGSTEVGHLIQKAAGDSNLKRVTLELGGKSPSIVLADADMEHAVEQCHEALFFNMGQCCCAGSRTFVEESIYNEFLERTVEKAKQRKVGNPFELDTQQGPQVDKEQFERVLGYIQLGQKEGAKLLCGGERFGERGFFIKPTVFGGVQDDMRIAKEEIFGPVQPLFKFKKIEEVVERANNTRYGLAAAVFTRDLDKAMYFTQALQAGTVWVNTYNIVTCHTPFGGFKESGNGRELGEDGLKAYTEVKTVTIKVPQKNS
inactive: erlotinib -0.064 | [1] 0.027 | [2] -0.035 | [3] -0.004 | [4] 0.031 | [5] 0.009 | [7] -0.025 | [8] 0.048 | IRAK-1-4 Inhibitor I 0.038 | ibrutinib 0.008 | [9] 0.086 | ralimetinib 0.019 | [10] 0.02 | [11] 0.056 | [12] -0.024 | [13] -0.005 | [14] -0.018 | [15] -0.014 | [16] -0.018
active: [6] 0.262
